Only some compounds are listed: those with a hit (about 12% of all), similar ones and a draw of the others.
HCV inh = HCV inhibition; Huh7.5.1 HCVcc-Cre infection, luciferase reporter, 44 h; Potency, µM (top dose mostly 41.8 µM), without a hit: at the highest dose activity change, negative = inhibition, usual class: inhibitors; hit rate 3.4% among 340,000; AID 651820; also: % is scaled to controls: 0 for no effect and ±100 for the full control effect
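Infectious HCVcc-Cre (~0.5 moi) was added to cells just after compound, with cells seeded 4 h earlier at 1,000 per well. Luciferase activity after 44 h culture reported infection; substrate was incubated 15 min at room temperature before reading.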
SARS PLpro yeast = SARS-CoV PLP inhibition in yeast; S. cerevisiae expressing SARS-CoV PLpro, growth rescue; Potency, µM (series often up to 32.9 µM), inactives show at the top dose activity, positive = growth rescue, hits mostly activators; hit rate 0.19% among 330,000; AID 485353; calls by dose curve; also: 0% is about no effect; nearly all actives have a fitted effect of over 55% in size
Pf growth 48h = inhibits P. falciparum growth in the first generation, 48 h. AID 504832. hit rate 5.9% among 310,000. P. falciparum luciferase growth in erythrocytes, 48 h. Potency, µM (doses to about 28.7 µM), inactives show at the top dose activity change, negative = inhibition, actives largely listed as inhibitors; also: % is scaled to controls: 0 for no effect and ±100 for the full control effect
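In quantitative HTS format, infected erythrocytes bearing luciferase-reporter parasites were treated for a single generation at 37 C. Luminescence after adding detection reagent served as the growth measure.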
NS1 function inh = inhibitors of influenza NS1 protein function; hit rate 0.4% among 270,000; Potency, µM (doses to about 46.1 µM), for inactives: at the highest dose activity, positive = more growth; AID 2326; calls by dose curve; also: actives are rising curves; nearly all actives have a fitted effect of over 50% in size
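OD600 was taken as the measure of yeast growth restored by compound in an NS1-expressing S. cerevisiae strain. Cells had been washed out of glucose medium and diluted 1:100 into galactose -URA medium, pH 6.0.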
AMA1 RON2 block = inhibitors of Plasmodium falciparum AMA1-RON2 interaction; AlphaScreen AMA1-biotinylated RON2 peptide binding; Potency, µM (titrated, usually from 58.2 µM), inactives show at the top dose activity change, negative = inhibition, actives largely listed as inhibitors; hit rate 0.2% among 360,000;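 also: 0% = vehicle wells and -100% = peptide control; nearly all actives have a fitted effect of over 45% in size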
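AMA1 (3D7) with his tag at 25 nM final met compounds first, then biotinylated RON2 peptide at 25 nM; detection used donor plus acceptor beads, 10 µg/mL apiece, read by AlphaScreen after 30 min at room temperature.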
Pf growth 96h = P. falciparum growth inhibition at 96 hours. Potency, µM (doses to about 28.7 µM), without a hit: at the highest dose activity change, negative = inhibition, usual class: inhibitors. AID 504834. hit rate 6.9% among 320,000. P. falciparum luciferase reporter growth, 96 h; also: % is scaled to controls: 0 for no effect and ±100 for the full control effect
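Two parasite generations (96 h, 37 C, 5% CO2) of compound exposure in infected erythrocytes (0.05% parasitemia, 2% hematocrit). Luciferase-reporter P. falciparum; decreased luminescence indicates inhibited growth, aimed at apicoplast-acting delayed death.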
HCV confirm = HCV inhibition, cherry-pick confirmation; shares compounds with HCV inh; HCVcc-Cre infectious virus cell assay, luciferase, inhibition; Potency, µM (highest dose often 41.8 µM), for inactives: top-dose activity, negative = inhibition, most hits filed as inhibitors; hit rate 78% among 640; also: nearly all actives have a fitted effect of over 80% in size
HCV host tox = host cell cytotoxicity counter-screen for HCV inhibitors; hit rate 22% among 640; HCV host cell line cytotoxicity counterscreen; shares compounds with HCV inh; Potency, µM (top dose mostly 41.8 µM), without a hit: top-dose activity change, negative = cytotoxicity, usual class: inhibitors;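 also: 44 h compound exposure; % is scaled to controls: 0 for no effect and ±100 for the full control effect; nearly all actives have a fitted effect of over 55% in size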
Starred values were filed as active, the others as inactive; u = inconclusive; x = not tested or not shown. Unless noted, calls follow the shape of the dose curve; as a rule, active = well fitted curve in the direction sought with a large enough effect; inconclusive = small, poorly fitted or top-dose-only effect, or another doubt; inactive = no such curve, though single readings can be large; an effect the other way counts as inactive or inconclusive. Potency is read from the fitted curve at half-maximal effect.

SMILES	HCV inh	SARS PLpro yeast	Pf growth 48h	NS1 function inh	AMA1 RON2 block	Pf growth 96h	HCV confirm	HCV host tox
Cc1cccc(Cn2c(O)c(N=NC(=S)Nc3ccccc3F)c3ccccc32)c1	4µM*	4%	u	x	17%	0%	7.9µM*	u
COc1cc(Nc2ccc(S(N)(=O)=O)cc2)c([N+](=O)[O-])nc1[N+](=O)[O-]	8%	0%	2%	4%	0%	2%	x	x
CN1CC=C2C(C#N)=C(N)C(C#N)(C#N)[C@H](c3cccs3)[C@H]2C1	u	-11%	-10%	10%	-2%	-25%	x	x
COCCNC(=O)c1c(N)n(CCC(C)C)c2nc3ccccc3nc12	u	-3%	x	16%	16%	u	x	x
COc1ccccc1OCC(=O)NCCSCc1ccccc1Cl	10%	-9%	u	-47%	1%	22%	x	x
COc1cccc(NC(=O)/C=C/c2ccco2)c1	-9%	-4%	306%	x	-3%	258%	x	x
Cc1onc(-c2ccccc2Cl)c1C(=O)Oc1cc(N)n(S(=O)(=O)c2ccc(F)cc2)n1	-25%	-1%	6%	-3%	-23%	u	x	x
Cc1cc(C)c(CN2CCN(C(=O)Cn3cnc4c(OCc5ccccc5)ncnc43)CC2)c(C)c1	0.56µM*	-12%	x	x	-2%	x	2.5µM*	5.6µM*
c1cc2c(cc1C1CCCCC1)c1c3n2CCCNC3CCC1 (stereo unspecified)	3.5µM*	-52%	u	-30%	-20%	-24%	28µM*	31µM*
Fc1cccc(Cc2noc(CN3CCC(c4ccncc4)CC3)n2)c1	u	-1%	-28%	0%	-5%	-1%	x	x
O=C(CN1C(=O)S/C(=C\c2ccccn2)C1=O)Nc1ccccc1	-27%	0%	-8%	12%	-17%	u	x	x
Cn1nc(C(F)(F)F)c2cc(NC(=O)OCc3ccc(C(C)(C)C)cc3)sc21	u	7%	x	2%	-17%	-33%	25µM*	u
O=C(Nc1ccc(-c2noc(COc3ccccc3Cl)n2)cc1)c1ccco1	u	-12%	u	-15%	-11%	223%	7µM*	-27%
COc1ccc(C2CC(c3cccs3)=Nc3ccccc3S2)cc1 (stereo unspecified)	u	-15%	11%	u	-27%	u	u	16%
c1ccc(-c2cccc(-c3ccccn3)n2)nc1	5.6µM*	-37%	1.5µM*	-284%	-88%	40%	3.5µM*	3.5µM*
COc1ccccc1CNS(=O)(=O)c1cc(C(=O)N(C)Cc2cccnc2)c(Cl)cc1Cl	u	x	x	x	-9%	x	x	x
C=C1c2ccccc2NC(=S)N1Cc1ccc2c(c1)OCO2	-15%	0%	18%	x	47%	94%	x	x
Cc1c(NC(=O)c2ccc(CC(C)C)o2)c(=O)n(-c2ccccc2)n1C	7%	-1%	-14%	2%	-3%	u	x	x
C[C@@H]1CCCCO[C@H](CN(C)Cc2ccc(C(=O)O)cc2)[C@H](C)CN([C@@H](C)CO)C(=O)c2cc(NC(=O)Nc3ccc(C(F)(F)F)cc3)ccc2O1	x	x	x	x	14%	x	x	x
COCCn1c(C)cc(C(=O)CSc2nc(C)c(C)c(C)n2)c1C	-5%	1%	-26%	x	0%	u	x	x
CC(C)(C)C1CCc2c(sc3ncn(N)c(=N)c23)C1 (stereo unspecified)	u	-3%	5%	-6%	100%	-29%	6.3µM*	u
CCc1ccc(OCC(O)CN2CCC(CN3C(=O)c4cccc5cccc(c45)C3=O)CC2)cc1 (stereo unspecified)	6.3µM*	-7%	-9%	6%	0%	u	7µM*	14µM*

Screening results as filed in PubChem.
